From PubChem
HCMV antiviral = inhibitors of human cytomegalovirus. activity change, negative = inhibition, % at 57.5 µM. 4.5% of 410,000 active. HFF cells, HCMV-luciferase reporter, 72 h; stronger effect = lower value. AID 1259415; in the data active means activity change below about -60%; inconclusive means no clear call, values can overlap the other calls; inactive means above about -39%
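Screen run at 2 compound doses on HFFs infected with reporter HCMV, MOI 1 PFU/cell. Luciferase activity from cell lysates at 72 h post infection gave inhibition relative to buffer-only and Salinomycin wells.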
FBPA Giardia inh = blocks Giardia fructose-bisphosphate aldolase activity; A8B2U2; purified Giardia FBPA; Potency, µM (top dose mostly 59.6 µM), for inactives: top-dose activity, negative = inhibition, most hits filed as inhibitors; 0.71% of 290,000 active; AID 2451; further: potency means the concentration at half of the fitted maximal effect; nearly all actives have a fitted effect of over 55% in size
Target sequence (A8B2U2 whole entry, looked up): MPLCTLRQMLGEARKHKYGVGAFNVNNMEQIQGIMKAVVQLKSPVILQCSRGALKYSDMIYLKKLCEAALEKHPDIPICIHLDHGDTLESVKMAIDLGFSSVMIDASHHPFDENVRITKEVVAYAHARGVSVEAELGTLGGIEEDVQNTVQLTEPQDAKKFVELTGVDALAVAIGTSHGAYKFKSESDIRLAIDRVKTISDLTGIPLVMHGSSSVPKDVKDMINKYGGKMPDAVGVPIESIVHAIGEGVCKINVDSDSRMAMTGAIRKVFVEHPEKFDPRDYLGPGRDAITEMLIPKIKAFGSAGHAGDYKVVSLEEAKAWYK
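40 nM FBPA preincubated 10 min at RT with compound (up to 57.5 uM final), then substrate plus GAPDH/TPI/NAD/arsenate coupling and diaphorase/resazurin added. Fluorescence read after 20 min at RT, 525/598 nm.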
Sm TGR inh = S. mansoni TGR enzyme inhibition; 3% of 360,000 active; Potency, µM (doses to about 114 µM), for inactives: at the highest dose activity change, negative = inhibition, hits mostly inhibitors; Q962Y6; purified TGR, DTNB reduction, TNB absorbance 405 nm; further: potency means the concentration at half of the fitted maximal effect; nearly all actives have a fitted effect of over 60% in size
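TGR 20 nM + NADPH 100 uM (dispensed conc.), cpd preinc 15 min RT; start with NADPH (500 uM addition) then DTNB (15 mM addition). Kinetic TNB absorbance, 405 nm filter. Four-parameter Hill fit across titration.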
Pf growth 96h = P. falciparum growth inhibition at 96 hour, primary screen for plastid delayed-death inhibitors; P. falciparum luciferase reporter growth, 96 h; Potency, µM (top dose mostly 28.7 µM), for the others: top-dose activity change, negative = inhibition, usual class: inhibitors; 6.9% of 320,000 active; further: potency means the concentration at half of the fitted maximal effect
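Infected RBCs, 2% Hct / 0.05% parasitemia final; luciferase-reporter P. falciparum; cpd 96 h, 37 C, 5% CO2; luciferase detection reagent; luminescence.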
Pf growth 48h = inhibits P. falciparum growth in the first generation, 48 h; P. falciparum luciferase growth in erythrocytes, 48 h; Potency, µM (highest dose often 28.7 µM), without a hit: at the highest dose activity change, negative = inhibition, hits mostly inhibitors; 5.9% of 310,000 active; AID 504832; further: potency means the concentration at half of the fitted maximal effect
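Here the parasites carry a stable luciferase gene and grow inside erythrocytes in Albumax-based RPMI medium with compound for one erythrocytic cycle. Activity is scored as loss of luminescent signal.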
Numbers without * were called inactive; ? = inconclusive; / = no result given; [ ] = dose if it differs, or a comment. Shown are actives, neighbours in structure and some others; about 14% of the full set was active somewhere. Unless noted, the call rests on the fitted dose curve; in most records, active means well fitted curve in the direction sought with a large enough effect; inconclusive means small, poorly fitted or top-dose-only effect, or another doubt; inactive means no such curve, though single readings can be large; an effect the other way counts as inactive or inconclusive. On the % scale 0 is the no-effect control and ±100 the full control effect.

SMILES	HCMV antiviral	FBPA Giardia inh	Sm TGR inh	Pf growth 96h	Pf growth 48h
C=CCn1c(SCC(=O)Nc2ccccc2OC)nc2c([nH]c3ccccc32)c1=O	10	/	-27%	4.1µM*	?
O=C(NNS(=O)(=O)c1ccc([N+](=O)[O-])cc1)c1ccncc1	-4	-13%	-4%	?	17%
Nc1cc(Nc2ccccc2)c2nonc2c1[N+](=O)[O-]	51	0%	2%	7%	?
Cc1ccc(-c2cc3cccc[n+]3cc2-c2ccc(C)cc2)cc1	-98*	4%	-5%	?	0.41µM*
COc1ccc(NC(=O)CSc2nc3c(c(=O)n2-c2ccc(F)cc2)SCC3)cc1	-9	-6%	2%	10µM*	-22%
O=C(Nc1nc(-c2ccc(S(=O)(=O)N3CCCC3)cc2)cs1)c1ccco1	-65*	-4%	3%	27%	?
COc1cc(/C=C/C(=O)OCC(=O)NC2CCCCCCC2)ccc1O	-20	/	/	/	/
COc1ccc2nc(Nc3nc(CSc4ccc(C)cc4)cc(=O)[nH]3)nc(C)c2c1	-67*	0%	10%	43%	?
Cc1cc(C)cc(NS(=O)(=O)c2csc(C(N)=O)c2)c1	9	3%	-18%	?	5%[0.00184 µM]
CC(=O)c1c(C)[nH]c(C(=O)NC2CCSc3ccccc32)c1C (centres undefined)	?	/	39%	1%	-6%
CCC(/C=N/NC(=O)CCCCC(=O)N/N=C/C(CC)CC)CC	6	4%	-8%	13%	-7%
CCN(CC)CCC/C(=N\O)C(O)(c1ccccc1)c1ccccc1	-37	2%	5%	31%	?
CN(c1cccc(NC(=O)CN(c2ccc(F)cc2)S(C)(=O)=O)c1)S(C)(=O)=O	-2	2%	35%	-10%	?
NC(=O)c1ccc(NC(=O)CN2CCN(C(=O)c3ccco3)CC2)cc1	4	/	-27%	2.3µM*	12%
O=[N+]([O-])c1ccccc1CNCCCCCO	-11	/	50µM*	64%	-22%
C/C(=N\NC(=O)c1ccccc1O)c1cccc(NC(=O)c2ccccc2)c1	289	-4%	8%	?	?
O=C1C2CCCN2C(c2ccccc2)N1c1ccc(Cl)cc1 (centres undefined)	-97*	2%	-8%	?	-12%
Cc1cc(NC(=O)C(C)SCC(=O)Nc2ccccc2N2CCCC2)no1 (centres undefined)	-9	/	-19%	-29%	?
CCCCn1c(N)c(N(CCOC)C(=O)CSc2nc3ccc(C)cc3[nH]2)c(=O)[nH]c1=O	-38	4%	5%	9.3µM*	?
O=C(Nc1ccc2c(c1)OCO2)O[C@@H]1C[C@H]2CCCC(=O)N3CC[C@@H](C1)[C@@H]23	?	7%	1%	42%	21%
O=C(N/N=C/c1cc([N+](=O)[O-])ccc1N1CCNCC1)c1ccc([N+](=O)[O-])cc1	6	6%	-14%	4.1µM*	?
CCCCCCCCCCCCC[N+](C)(C)Cc1ccccc1	/	-1%	/	/	/
Cc1nn(-c2ccccc2)c2ncc(C(=O)c3cc(Cl)ccc3O)cc12	-13	-1%	-6%	2.6µM*	1.9µM*
CO[C@]1(C)C[C@H]2O[C@]1(C)n1c3ccccc3c3c4c(c5c6ccccc6n2c5c31)C(=O)N(C)C4	/	4%	/	/	/
Nc1nc(NCCCN2CCOCC2)nc(Nc2ccc(F)cc2)c1[N+](=O)[O-]	-2	8%	0%	?	13µM*
Cc1ccc(-c2nnc(Nc3ccc(C(N)=O)cc3)c3ccccc23)cc1S(=O)(=O)NCC1CCCO1 (centres undefined)	-28	0%	-2%	?	8.3µM*
COc1ccc(C)cc1-n1nnc(-c2nc(-c3ccccc3Cl)no2)c1N	-1	/	-6%	/	/
COc1ccc2c3c([nH]c2c1)[C@@H](CO)N(Cc1ccccc1)CC31CN(C(=O)Cc2ccccc2)C1	0	/	/	/	/
CN1C(CCl)Nc2cc(Cl)c(S(N)(=O)=O)cc2S1(=O)=O (centres undefined)	-18	/	/	12µM*	-20%
CC(=O)C1(O)C(C)CC2C3CC(F)C4(O)CC(O)CCC4(C)C3CCC21C (centres undefined)	-26	/	/	/	/
